Measurements taken from PubChem BioAssay (NCI).
The panel holds about 83,000 compounds, 20% with a hit somewhere; the sample as a whole holds those more often.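 Assay: single dose, 48 h. Readout: percent growth (0 = no net growth; negative = cell death). Active: <10.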 Unmarked numbers belong to inactive results. Active and inactive are the calls of the source.

Legend:
Experiment in all cases: NCI-60 one-dose screen, 48 h (100 = growth as untreated, 0 = no growth, -100 = all killed)
Conditions in all cases: 10 µM unless noted
[1] = tested on: NCI-H23 lung
[2] = tested on: NCI-H226 lung
[3] = tested on: NCI-H322M lung
[4] = tested on: HOP-62 NSCLC
[5] = tested on: NCI-H460 lung
[6] = tested on: HOP-92 NSCLC
[7] = tested on: NCI-H522 lung
[8] = tested on: A549/ATCC NSCLC
[9] = tested on: 786-0 renal
[10] = tested on: COLO 205 colon
[11] = tested on: DU-145 prostate
[12] = tested on: K-562 leukemia
[13] = tested on: MALME-3M melanoma
[14] = tested on: MDA-MB-231 breast
[15] = tested on: RXF 393 renal
[16] = tested on: SF-268 CNS
[17] = tested on: SF-295 CNS
[18] = tested on: SF-539 CNS
[19] = tested on: UACC-257 melanoma
[20] = tested on: M14 melanoma

| Compound | growth [1] | growth [2] | growth [3] | growth [4] | growth [5] | growth [6] | growth [7] | growth [8] | growth [9] | growth [10] | growth [11] | growth [12] | growth [13] | growth [14] | growth [15] | growth [16] | growth [17] | growth [18] | growth [19] | growth [20] |
| --- | --- | --- | --- | --- | --- | --- | --- | --- | --- | --- | --- | --- | --- | --- | --- | --- | --- | --- | --- | --- |
| Nc1cc(N)c(N=Nc2ccc(S(=O)(=O)O)cc2)cc1N=Nc1ccc(-c2ccc(N=Nc3ccc(O)c(C(=O)O)c3)cc2)cc1 | 95.7% | 92.2% | 101% | 98.8% | 105% | 108% | 98.2% | 101% | 105% | 109% | 111% | 108% | 93.2% | 100% | 124% | 104% | 103% | 100% | 101% | 99.8% |
| C=C(C)[C@@H]1CC[C@]2(C(=O)NCCCCCCN(CCCN)CCCN)CC[C@]3(C)[C@H](CC[C@@H]4[C@@]5(C)CC[C@H](OCCCN)C(C)(C)[C@@H]5CC[C@]43C)[C@@H]12 | 77.4% [100 µM] | 111% [100 µM] | 80.7% [100 µM] | 93.2% [100 µM] | -16.2% [100 µM] (active) | 76.1% [100 µM] | 88.8% [100 µM] | 46.2% [100 µM] | 61.9% [100 µM] | 18.9% [100 µM] | 55% [100 µM] | 1.52% [100 µM] (active) | 43.7% [100 µM] | 37.3% [100 µM] | 69.6% [100 µM] | 99.1% [100 µM] | 92.2% [100 µM] | 79.9% [100 µM] | 88% [100 µM] | 106% [100 µM] |
| CCOC(=O)COc1ccc2c(c1)O/C(=C\c1ccc(O)cc1)C2=O | 104% | 97.7% | 99.7% | 104% | 104% | 115% | 97% | 108% | 112% | 115% | 106% | 106% | 102% | 117% | 114% | 94.2% | 101% | 102% | 105% | 103% |
| O=C1COCCN1c1ccc(NCc2cn(Cc3cccc4ccccc34)c3ccccc23)cc1 | 84% | 5.06% (active) | 91.5% | 84.3% | 64.4% | 72.6% | 86.3% | 87.7% | 98.8% | 93.6% | 98.7% | 84.6% | 90.1% | 101% | 43.1% | 85.3% | 89.6% | 95.6% | 78.4% | 89% |
| C=C(C)[C@@H]1CC[C@]2(C(N)=O)CC[C@]3(C)[C@H](CC[C@@H]4[C@@]5(C)CC[C@H](O)C(C)(C)[C@@H]5CC[C@]43C)[C@@H]12 | -27.1% [100 µM] (active) | -50.5% [100 µM] (active) | -58.9% [100 µM] (active) | -72.2% [100 µM] (active) | -37.5% [100 µM] (active) | -62.8% [100 µM] (active) | -53.8% [100 µM] (active) | -69.3% [100 µM] (active) | -72.2% [100 µM] (active) | -66.2% [100 µM] (active) | -33% [100 µM] (active) | 4.57% [100 µM] (active) | -57.1% [100 µM] (active) | -28.4% [100 µM] (active) | -49.3% [100 µM] (active) | 4.41% [100 µM] (active) | -57.7% [100 µM] (active) | -70.5% [100 µM] (active) | -6.08% [100 µM] (active) | 8.8% [100 µM] (active) |
| CCCCCCCCN(CCCCCCCC)CC(O)c1ccc(Cl)c(C)c1Cl (stereo not given) | 65% | 94.4% | 81.8% | 89.3% | 72.8% | 71.2% | 65.6% | 78% | 91.7% | 60.5% | 105% | 67.9% | 102% | 59.1% | 87.6% | 91.9% | 59.6% | 94.3% | 89.4% | 85.2% |
| O=C(Oc1ccc(Cl)cc1[N+](=O)[O-])Oc1ccc(Cl)cc1[N+](=O)[O-] | 105% | 117% | 122% | 113% | 111% | 93.4% | 104% | 99.2% | 119% | 122% | 116% | 90.2% | 135% | 126% | 124% | 105% | 119% | 109% | 107% | 109% |
| CCN(CC)c1ccc2cc(NC(=O)OCCNC(=O)CCNC(=O)[C@H](CC(C)C)NC(=O)C(C)(C)NC(=O)C(C)(C)NC(=O)[C@H](CC(C)C)NC(=O)CCNC(=O)C(C)(C)NC(=O)[C@H](CC(C)C)NC(=O)CCNC(=O)[C@@](C)(CC)NC(=O)[C@H](C)NC(=O)CCNC(=O)C(C)(C)NC(=O)[C@H](C)NC(=O)[C@@H]3CCCN3C(=O)[C@@](C)(CC)NC(=O)[C@H](Cc3ccccc3)NC(=O)C3CCCN3C(=O)C(C)(C)NC(=O)C3CCCN3C(=O)C(C)(C)NC(C)=O)c(=O)oc2c1 (stereo not given in full) | -85.9% (active) | -65.9% (active) | -80.3% (active) | -86.7% (active) | -76.9% (active) | -95.8% (active) | -82.3% (active) | -76% (active) | -94.8% (active) | -81.1% (active) | -100% (active) | -59.5% (active) | -80.4% (active) | -83.2% (active) | -82% (active) | -94.6% (active) | -84.7% (active) | -84.7% (active) | -89.4% (active) | -79.4% (active) |
| O=C(Nc1cccc2cccnc12)c1cc(C(=O)c2ccc(Cl)cc2)n2ccc(-c3ccncc3)cc12 | 102% | 91% | 95.7% | 88.3% | 98% | 83.9% | 88.8% | 99.1% | 103% | 111% | 106% | 113% | 90.7% | 110% | 104% | 97.8% | 98.9% | 99.7% | 97.7% | 96.1% |
| C[n+]1c(-c2ccccc2)c2cc(N)ccc2c2ccccc21 | 27.5% | 26.3% | 70.8% | 63.8% | 28.4% | 54.5% | -5.84% (active) | 44.4% | 55.3% | 16.7% | 43.8% | 33.4% | -19.5% (active) | 70.8% | 58.9% | -6.88% (active) | 75.6% | 28.5% | 8.1% (active) | 74.3% |
| COc1cc(-c2nc(SCCC(C)C)nc(Nc3ccc(S(N)(=O)=O)cc3)c2C#N)cc(OC)c1OC | 51.2% | 44% | 72.7% | 33.5% | 19.7% | 2.39% (active) | 45% | 26.4% | 31.4% | 29.8% | 43.1% | 7.52% (active) | 19.1% | 25.1% | 10.1% | 42.4% | 21.8% | 38.6% | 46% | 20.6% |
| Cn1cc(-c2noc(-c3cn(C)c4ncc(F)cc34)n2)c2cc(Br)ccc21 | 79.9% | 98.7% | 53.7% | 67.8% | 22.8% | 81.1% | 74.8% | 45.2% | 49.4% | 77.9% | 84.6% | 86.6% | 57.5% | 60.8% | 90.9% | 76.1% | 84.6% | 71.3% | 98.7% | 85.7% |
| Cc1ccc(Oc2c(/C=N/NC(=O)Cn3c(=O)sc4ccccc43)c(C)nn2-c2ccccc2)cc1 | 50.6% | 62% | 67.3% | 71.5% | 52% | 46.1% | 46.7% | 32.8% | 80.9% | 42.4% | 78.1% | 27.2% | 66.5% | 72.2% | 72.9% | 53.3% | 42.1% | 75.2% | 73.2% | 59.2% |
| COc1ccc2c(c1)C(C)Cc1c(Cl)ncnc1N2C (stereo not given) | 7.68% (active) | -3.41% (active) | 36.1% | 11.8% | 16.6% | 6.91% (active) | -49.9% (active) | 15% | 7.84% (active) | -66% (active) | 35.3% | 9.21% (active) | 41.4% | -45.3% (active) | -8.62% (active) | 10.5% | 15.2% | 28% | 13.6% | 12.1% |
